# Results from PubChem BioAssay (NCATS).
# Inconclusive results are not listed. A call without a number means that no potency is given here. Activity calls are given as the source filed them. Unless noted, calls follow the shape of the dose curve; as a rule, active = well fitted curve in the direction sought with a large enough effect; inconclusive = small, poorly fitted or top-dose-only effect, or another doubt; inactive = no such curve, though single readings can be large; an effect the other way counts as inactive or inconclusive.
# Assays:
# [1] = Stat Signaling Pathway (AID 446; active = well fitted curve in either direction with a large enough effect, not every such curve was filed as active;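 also: ME-180 cervical cancer cells given 40 pM IL-6 alongside compound; SIE-controlled beta-lactamase reporter measured as 460/530 nm FRET emission ratio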)
# Outline: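 IL-6/STAT signaling read in ME-180 cells via an SIE beta-lactamase reporter. Stimulus was 40 pM IL-6 (its AC50) for 5 hrs, so both activation and inhibition register.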
# [2] = biological target: Mitogen-activated protein kinase 10 (Mus musculus) (UniProt Q61831); experiment: JNK3 AlphaScreen Assay (AID 530; active = well fitted curve in either direction with a large enough effect, not every such curve was filed as active;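 also: kinase came from lysate of stimulated human HepG2 cells; signal reports phosphorylation of biotinylated GST-cJun 1-79 at Ser73 with 10 µM ATP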)
# Outline: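 Compound titrations were preincubated 15 minutes at room temperature with substrate, antibody and pre-activated JNK3-containing HepG2 lysate. Reactions were started with 10 uM ATP and stopped with EDTA-containing bead buffer for AlphaScreen detection.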
# [3] = biological target: 3',5'-cyclic-AMP phosphodiesterase 4B (Homo sapiens) (UniProt Q07343); experiment: qHTS Assay for Inhibitors of PDE-IV (AID 607; active = well fitted activation curve with a large enough effect in the main read-out, with a control signal flat, not every such curve was filed as active)
# Outline: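 Live HEK293 cells with a modified cyclic nucleotide-gated (CNG) channel report intracellular cAMP via membrane-potential dye fluorescence (ex 535/em 590 nm). Endogenous PDE-IV was targeted. Compounds were tested at up to 22.9 uM final; RO 20-1724 100 uM served as control.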
# [4] = qHTS Assay for Lipid Storage Modulators (AID 1519; calls by dose curve); details: Drosophila S3 cells, BODIPY lipid droplet/cell ratio, laser cytometry, cells loaded with oleic acid
# Outline: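 Cells seeded at 5,000 per well were treated with compounds over a concentration series and loaded with oleic acid (400 uM, as added). Lipid droplet fluorescence (488 nm excitation, 500-530 nm channel) was read by laser-scanning cytometry and normalized to 20 uM Triacsin C.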
# [5] = biological target: Ubiquitin carboxyl-terminal hydrolase 1 (Homo sapiens) (UniProt O94782); experiment: Inhibitors of USP1/UAF1: Pilot qHTS (AID 504865);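 also: rhodamine fluorescence freed from ubiquitin-rhodamine substrate followed over time; top concentration of the series differs between compounds; nearly all actives have a fitted effect of over 35% in size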
# Outline: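 Kinetic fluorescence assay: 1nM USP1/UAF1, 15 min compound preincubation, then 150nM Ub-Rho; 480/540 nm.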
# [6] = biological target: ATP-dependent 6-phosphofructokinase (Trypanosoma brucei brucei) (UniProt O15648); experiment: qHTS Assay to Find Inhibitors of T. brucei phosphofructokinase: hit validation (AID 492961);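 also: luminescence reports ADP formed as PFK phosphorylates fructose-6-phosphate with ATP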
# Outline: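 Measures ADP output of PFK (1.25 nM) at 0.1 mM ATP, 0.5 mM F6P, pH 8.0 TEA buffer with 5 mM MgCl2. No-enzyme wells define full inhibition; uninhibited enzyme wells define zero.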
# [7] = biological target: Luciferin 4-monooxygenase (Photinus pyralis) (UniProt P08659); experiment: Biochemical firefly luciferase enzyme assay for NPC (AID 624030);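 also: purified P. pyralis luciferase at 10 nM with luciferin and ATP substrate; nearly all actives have a fitted effect of over 70% in size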
# Outline: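 Direct inhibition of firefly luciferase enzyme (10 nM final, 50 mM Tris Acetate) assessed by luminescence within 5 minutes. Percent activity scaled between DMSO and PTC124 positive control, with concentration-effect curves classified by fit quality and response.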
# C2A = experiment: qHTS profiling for inhibitors of Plasmodium falciparum proliferation (AID 504749); also: nearly all actives have a fitted effect of over 60% in size; details: P. falciparum in erythrocytes, SYBR Green DNA, 72 h; series mostly up to 12.8 µM
# Outline: (§1)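 Infected RBCs, 0.3% parasitemia/2.5% Hct final; cpd 72 h, 37 C, 5% CO2; lysis buffer with saponin/triton/SYBR Green I, o/n RT dark; FI 485/535; norm. to artemisinin (0.29 uM) and DMSO.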
# CP217 = experiment: as above; details: P. falciparum in erythrocytes, SYBR Green DNA, 72 h; series mostly up to 12.8 µM
# Outline: as §1
# CP238 = experiment: as above; details: P. falciparum in erythrocytes, SYBR Green DNA, 72 h; series mostly up to 12.8 µM
# Outline: as §1
# DIV30 = experiment: as above; details: P. falciparum in erythrocytes, SYBR Green DNA, 72 h; series mostly up to 12.8 µM
# Outline: as §1
# FAB9 = experiment: as above; details: P. falciparum in erythrocytes, SYBR Green DNA, 72 h; series mostly up to 12.8 µM
# Outline: as §1
# PC49 = experiment: as above; details: P. falciparum in erythrocytes, SYBR Green DNA, 72 h; series mostly up to 12.8 µM
# Outline: as §1
# 3D7 = experiment: as above; details: P. falciparum in erythrocytes, SYBR Green DNA, 72 h; series mostly up to 12.8 µM
# Outline: as §1
# CP262 = experiment: as above; details: P. falciparum in erythrocytes, SYBR Green DNA, 72 h; series mostly up to 12.8 µM
# Outline: as §1
# CP269 = experiment: as above; details: P. falciparum in erythrocytes, SYBR Green DNA, 72 h; series mostly up to 12.8 µM
# Outline: as §1
# CP305 = experiment: as above; details: P. falciparum in erythrocytes, SYBR Green DNA, 72 h; series mostly up to 12.8 µM
# Outline: as §1
# CP325 = experiment: as above; details: P. falciparum in erythrocytes, SYBR Green DNA, 72 h; series mostly up to 12.8 µM
# Outline: as §1
# CP329 = experiment: as above; details: P. falciparum in erythrocytes, SYBR Green DNA, 72 h; series mostly up to 12.8 µM
# Outline: as §1
# [8] = measured here: cell count channel max response
# [9] = measured here: lipid channel max response
# Chain of Ubiquitin carboxyl-terminal hydrolase 1 (Homo sapiens) (O94782 whole entry, looked up): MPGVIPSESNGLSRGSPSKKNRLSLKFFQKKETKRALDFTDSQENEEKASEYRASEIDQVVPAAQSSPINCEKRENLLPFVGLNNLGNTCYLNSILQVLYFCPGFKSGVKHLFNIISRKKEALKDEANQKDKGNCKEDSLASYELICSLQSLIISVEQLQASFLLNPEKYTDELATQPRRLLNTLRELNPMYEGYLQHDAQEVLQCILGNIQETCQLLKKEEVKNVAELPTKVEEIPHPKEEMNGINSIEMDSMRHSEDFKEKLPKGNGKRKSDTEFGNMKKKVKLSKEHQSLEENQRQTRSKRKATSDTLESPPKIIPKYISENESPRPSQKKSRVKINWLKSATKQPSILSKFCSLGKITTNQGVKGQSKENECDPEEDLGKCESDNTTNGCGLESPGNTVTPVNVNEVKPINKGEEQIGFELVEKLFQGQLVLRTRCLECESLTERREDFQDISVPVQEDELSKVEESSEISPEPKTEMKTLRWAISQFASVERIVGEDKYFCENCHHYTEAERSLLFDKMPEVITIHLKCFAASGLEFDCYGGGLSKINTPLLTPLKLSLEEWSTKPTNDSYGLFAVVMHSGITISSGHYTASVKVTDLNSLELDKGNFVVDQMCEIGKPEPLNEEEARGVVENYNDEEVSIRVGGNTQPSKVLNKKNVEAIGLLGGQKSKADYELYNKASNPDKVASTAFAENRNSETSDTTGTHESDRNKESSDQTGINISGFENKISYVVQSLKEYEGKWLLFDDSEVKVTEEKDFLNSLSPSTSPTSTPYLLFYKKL
# Chain of 3',5'-cyclic-AMP phosphodiesterase 4B (Homo sapiens) (Q07343 whole entry, looked up): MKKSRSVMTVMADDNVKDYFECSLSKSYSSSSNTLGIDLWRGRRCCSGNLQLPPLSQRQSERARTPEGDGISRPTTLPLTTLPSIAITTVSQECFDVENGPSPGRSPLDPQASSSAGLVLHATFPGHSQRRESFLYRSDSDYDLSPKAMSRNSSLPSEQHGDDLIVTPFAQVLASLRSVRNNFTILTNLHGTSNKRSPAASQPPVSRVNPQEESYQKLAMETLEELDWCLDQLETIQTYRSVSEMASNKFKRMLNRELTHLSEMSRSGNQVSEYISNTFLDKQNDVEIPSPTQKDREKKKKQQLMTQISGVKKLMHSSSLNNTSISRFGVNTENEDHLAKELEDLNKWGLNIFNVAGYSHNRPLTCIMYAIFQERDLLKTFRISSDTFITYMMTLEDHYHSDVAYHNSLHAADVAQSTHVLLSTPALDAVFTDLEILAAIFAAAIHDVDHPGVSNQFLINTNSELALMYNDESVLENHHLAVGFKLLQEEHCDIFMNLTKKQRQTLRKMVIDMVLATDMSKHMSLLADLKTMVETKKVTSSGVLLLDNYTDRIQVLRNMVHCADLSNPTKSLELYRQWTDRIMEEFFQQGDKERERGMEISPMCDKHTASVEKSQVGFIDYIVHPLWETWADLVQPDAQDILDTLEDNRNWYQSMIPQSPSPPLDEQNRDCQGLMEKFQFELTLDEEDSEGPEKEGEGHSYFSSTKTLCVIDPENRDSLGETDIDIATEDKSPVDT
# Chain of Luciferin 4-monooxygenase (Photinus pyralis) (P08659 whole entry, looked up): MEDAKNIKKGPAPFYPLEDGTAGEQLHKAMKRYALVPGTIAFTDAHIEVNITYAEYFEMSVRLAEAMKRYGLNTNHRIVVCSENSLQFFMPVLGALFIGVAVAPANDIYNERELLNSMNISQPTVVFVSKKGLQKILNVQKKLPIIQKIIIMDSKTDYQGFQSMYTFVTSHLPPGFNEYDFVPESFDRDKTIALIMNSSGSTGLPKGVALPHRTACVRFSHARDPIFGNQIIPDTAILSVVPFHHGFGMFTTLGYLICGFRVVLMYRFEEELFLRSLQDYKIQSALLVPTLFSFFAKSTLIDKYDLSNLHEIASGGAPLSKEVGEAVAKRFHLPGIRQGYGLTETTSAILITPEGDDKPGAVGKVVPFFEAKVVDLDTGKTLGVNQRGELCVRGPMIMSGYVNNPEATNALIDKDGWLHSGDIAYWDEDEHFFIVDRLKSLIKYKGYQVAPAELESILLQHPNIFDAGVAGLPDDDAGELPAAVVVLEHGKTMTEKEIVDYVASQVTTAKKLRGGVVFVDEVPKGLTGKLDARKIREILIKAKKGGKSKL
# Chain of ATP-dependent 6-phosphofructokinase (Trypanosoma brucei brucei) (O15648 whole entry, looked up): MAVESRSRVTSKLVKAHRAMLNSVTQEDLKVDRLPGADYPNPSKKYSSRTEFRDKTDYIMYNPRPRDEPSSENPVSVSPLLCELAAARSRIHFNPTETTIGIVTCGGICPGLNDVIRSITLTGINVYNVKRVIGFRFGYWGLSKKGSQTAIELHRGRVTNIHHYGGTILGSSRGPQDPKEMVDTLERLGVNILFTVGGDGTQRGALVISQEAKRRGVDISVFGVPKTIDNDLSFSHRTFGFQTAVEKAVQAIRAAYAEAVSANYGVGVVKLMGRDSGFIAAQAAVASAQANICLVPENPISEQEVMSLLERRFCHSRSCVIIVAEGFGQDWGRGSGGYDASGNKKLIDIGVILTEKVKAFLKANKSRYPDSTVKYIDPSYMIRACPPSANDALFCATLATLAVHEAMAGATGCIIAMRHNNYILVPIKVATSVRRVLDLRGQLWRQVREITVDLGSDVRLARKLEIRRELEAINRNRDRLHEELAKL
structure (smiles),measurement,setting,value
CN=C(NC#N)NCCSC[C@H]1N=CN=C1C,outcome,[1],inactive
same,Potency,[2],inactive
same,outcome,[3],inactive
same,"activity change, negative = inhibition",[4]; at 25.7 µM (top of the series),-0.0882% (inactive)
same,max response,[4]; [8],-1.59%
same,max response,[4]; [9],-1.32%
same,Potency,[5],inactive
COC(=O)C1=C(C)NC(C)=C(C(=O)OC(C)C)[C@H]1c1cccc2nonc12,outcome,[1],inactive
same,Potency,[2],inactive
same,outcome,[3],inactive
same,"activity change, negative = inhibition",[4]; at 25.7 µM (top of the series),-0.0066% (inactive)
same,max response,[4]; [8],-21.2%
same,max response,[4]; [9],-22.3%
same,outcome,[6],inactive
same,Potency,[7],inactive
same,Potency,C2A,inactive
same,Potency,CP217,inactive
same,Potency,CP238,inactive
same,Potency,DIV30,inactive
same,Potency,FAB9,inactive
same,Potency,PC49,inactive
C=C(C)[C@H]1CC[C@]2(CO)CC[C@]3(C)[C@@H](CC[C@H]4[C@@]5(C)CC[C@@H](O)C(C)(C)[C@@H]5CC[C@@]43C)[C@H]12,outcome,[1],inactive
same,Potency,[2],inactive
same,outcome,[3],inactive
same,"activity change, negative = inhibition",[4]; at 25.7 µM (top of the series),-10.7% (inactive)
same,max response,[4]; [8],-12.9%
same,max response,[4]; [9],-22.1%
same,Potency,[5],inactive
O=C1C=CC(=O)c2c1ccc1c2ccc2ccccc21,Potency,[2],inactive
same,outcome,[3],inactive
same,"activity change, negative = inhibition",[4]; at 25.7 µM (top of the series),-0.997% (inactive)
same,max response,[4]; [8],-0.715%
same,max response,[4]; [9],-3.16%
C#C[C@]1(O)CC[C@@H]2[C@H]3CCc4cc(OC)ccc4[C@@H]3CC[C@@]21C,outcome,[1],inactive
same,Potency,[2],inactive
same,outcome,[3],inactive
same,"activity change, negative = inhibition",[4]; at 25.7 µM (top of the series),-2.31% (inactive)
same,max response,[4]; [8],-15.5%
same,max response,[4]; [9],-16.7%
same,Potency,[5],inactive
FC(F)(F)c1ccccc1-c1ccc2ncnc(NC3CCNCC3)c2c1,outcome,[1],inactive
same,Potency,[2],inactive
same,outcome,[3],inactive
same,"activity change, negative = inhibition",[4]; at 57.5 µM (top of the series),-0.848% (inactive)
same,max response,[4]; [8],8.99%
same,max response,[4]; [9],6.31%
same,Potency,[5],inactive
CS(=O)(=O)Nc1cccc(-c2nc(Nc3ccc(F)cc3)c3ccccc3n2)c1,Potency,[2],inactive
same,outcome,[3],inactive
same,"activity change, negative = inhibition",[4]; at 57.5 µM (top of the series),3.03% (inactive)
same,max response,[4]; [8],-21%
same,max response,[4]; [9],-26.1%
C[C@H](CCC(=O)O)[C@H]1CC[C@@H]2[C@@H]3[C@@H](O)C[C@H]4C[C@@H](O)CC[C@@]4(C)[C@H]3CC[C@@]21C,outcome,[1],inactive
same,Potency,[2],inactive
same,outcome,[3],inactive
same,"activity change, negative = inhibition",[4]; at 25.7 µM (top of the series),-0.554% (inactive)
same,max response,[4]; [8],-2.48%
same,max response,[4]; [9],-0.386%
same,outcome,[6],inactive
same,Potency,[5],inactive
same,Potency,[7],inactive
same,Potency,3D7,inactive
same,Potency,C2A,inactive
same,Potency,CP217,inactive
same,Potency,CP238,inactive
same,Potency,CP262,inactive
same,Potency,CP269,inactive
same,Potency,CP305,inactive
same,Potency,CP325,inactive
same,Potency,CP329,inactive
same,Potency,DIV30,inactive
same,Potency,FAB9,inactive
same,Potency,PC49,inactive
